# PMC7862700, “An all-to-all approach to the identification of sequence-specific readers for epigenetic DNA modifications on cytosine”
# Key:
# Assay in all cases: DAPPL (digital affinity profiling via proximity ligation, sequencing); 10 mM Tris-HCl pH 7.5, 50 mM NaCl, 1 mM DTT, 4% glycerol, room temperature, 30 min; GST-TFs on glutathione beads, 16-mer random dsDNA library, 0.1% formaldehyde crosslink after washing; high values mean tight binding
# [1] = target: T1, FLI1 (Homo sapiens, UniProt Q01543 1-452); conditions: protein: recombinant; tags: N-terminal GST; dsDNA, one strand shown
# T1 sequence: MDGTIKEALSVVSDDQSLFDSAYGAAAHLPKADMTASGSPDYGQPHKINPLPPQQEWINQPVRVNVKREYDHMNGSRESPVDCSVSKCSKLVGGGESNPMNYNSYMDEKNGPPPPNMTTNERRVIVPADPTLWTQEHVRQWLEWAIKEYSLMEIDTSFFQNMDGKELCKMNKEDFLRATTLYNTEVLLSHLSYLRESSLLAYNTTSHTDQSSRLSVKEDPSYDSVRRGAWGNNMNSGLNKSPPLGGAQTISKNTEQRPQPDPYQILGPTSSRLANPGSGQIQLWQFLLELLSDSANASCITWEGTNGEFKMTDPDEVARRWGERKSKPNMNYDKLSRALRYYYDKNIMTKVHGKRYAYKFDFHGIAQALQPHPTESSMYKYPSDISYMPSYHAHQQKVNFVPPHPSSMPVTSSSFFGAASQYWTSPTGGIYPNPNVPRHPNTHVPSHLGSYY
# Summary of the method: (§1)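 In yeast, human transcription factors were expressed with a GST fusion, then pulled down on glutathione beads and given DNA barcodes. Pooled with a tag-only sample, they were exposed to 200 nmole of a 16-mer random double-stranded DNA library (Tris/NaCl/DTT/glycerol buffer, room temperature, 30 min), washed, crosslinked with 0.1% formaldehyde, proximity-ligated using BsaI/T4 ligase for 1 h at 37 °C, PCR-amplified and read on an Illumina NextSeq500. Each hexamer's frequency of reads for a factor, divided by the matching frequency for the tag-only sample, gives the binding signal.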
# [2] = target: T2, ELK1 (Homo sapiens, UniProt P19419 1-428); conditions: protein: recombinant; tags: N-terminal GST; dsDNA, one strand shown
# T2 sequence: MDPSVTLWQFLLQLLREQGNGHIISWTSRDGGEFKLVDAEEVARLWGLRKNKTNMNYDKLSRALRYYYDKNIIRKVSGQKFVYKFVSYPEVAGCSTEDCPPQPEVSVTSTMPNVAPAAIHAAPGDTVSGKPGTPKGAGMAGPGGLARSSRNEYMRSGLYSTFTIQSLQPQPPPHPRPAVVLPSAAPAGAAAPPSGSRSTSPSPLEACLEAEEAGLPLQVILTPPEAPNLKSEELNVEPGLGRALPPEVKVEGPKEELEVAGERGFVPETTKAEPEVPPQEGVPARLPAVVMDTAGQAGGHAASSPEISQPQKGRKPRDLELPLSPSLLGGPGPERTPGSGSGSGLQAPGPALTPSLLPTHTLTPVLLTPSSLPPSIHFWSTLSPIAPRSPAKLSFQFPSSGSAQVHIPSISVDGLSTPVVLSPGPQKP
# Summary of the method: as §1
# [3] = target: T3, GABPA (Homo sapiens, UniProt Q06546 1-454); conditions: protein: recombinant; tags: N-terminal GST; dsDNA, one strand shown
# T3 sequence: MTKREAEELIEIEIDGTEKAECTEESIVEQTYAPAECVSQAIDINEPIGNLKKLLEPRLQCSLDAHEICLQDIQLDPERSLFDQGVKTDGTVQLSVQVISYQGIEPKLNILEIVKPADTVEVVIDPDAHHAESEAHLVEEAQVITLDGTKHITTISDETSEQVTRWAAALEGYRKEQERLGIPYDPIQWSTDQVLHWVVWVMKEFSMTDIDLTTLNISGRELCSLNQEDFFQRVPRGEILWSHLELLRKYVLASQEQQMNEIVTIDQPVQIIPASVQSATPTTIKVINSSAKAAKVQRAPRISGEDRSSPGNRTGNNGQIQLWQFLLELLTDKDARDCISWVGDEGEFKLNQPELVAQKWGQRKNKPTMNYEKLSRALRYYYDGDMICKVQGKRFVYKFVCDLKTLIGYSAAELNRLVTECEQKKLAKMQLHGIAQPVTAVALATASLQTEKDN
# Summary of the method: as §1
# [4] = target: T4, ERG (Homo sapiens, UniProt P11308 1-479); conditions: protein: recombinant; tags: N-terminal GST; dsDNA, one strand shown
# T4 sequence: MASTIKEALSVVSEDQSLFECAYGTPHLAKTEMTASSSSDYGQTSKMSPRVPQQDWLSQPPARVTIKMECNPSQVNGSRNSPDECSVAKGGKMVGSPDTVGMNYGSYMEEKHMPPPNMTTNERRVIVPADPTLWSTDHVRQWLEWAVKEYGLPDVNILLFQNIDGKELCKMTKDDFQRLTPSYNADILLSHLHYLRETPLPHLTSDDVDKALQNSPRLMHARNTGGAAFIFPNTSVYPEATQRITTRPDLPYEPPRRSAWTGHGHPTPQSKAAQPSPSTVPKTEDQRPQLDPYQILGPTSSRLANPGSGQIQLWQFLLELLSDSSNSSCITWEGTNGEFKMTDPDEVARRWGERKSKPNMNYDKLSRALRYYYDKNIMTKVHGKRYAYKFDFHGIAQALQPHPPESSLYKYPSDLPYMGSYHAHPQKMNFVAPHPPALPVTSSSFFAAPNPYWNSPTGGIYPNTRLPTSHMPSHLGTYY
# Summary of the method: as §1
# [5] = target: ELF1 (Homo sapiens, UniProt P32519 1-619); conditions: protein: recombinant; tags: N-terminal GST; dsDNA, one strand shown
# Summary of the method: as §1
# [6] = target: T5, EHF (Homo sapiens, UniProt Q9NZC4 1-300); conditions: protein: recombinant; tags: N-terminal GST; dsDNA, one strand shown
# T5 sequence: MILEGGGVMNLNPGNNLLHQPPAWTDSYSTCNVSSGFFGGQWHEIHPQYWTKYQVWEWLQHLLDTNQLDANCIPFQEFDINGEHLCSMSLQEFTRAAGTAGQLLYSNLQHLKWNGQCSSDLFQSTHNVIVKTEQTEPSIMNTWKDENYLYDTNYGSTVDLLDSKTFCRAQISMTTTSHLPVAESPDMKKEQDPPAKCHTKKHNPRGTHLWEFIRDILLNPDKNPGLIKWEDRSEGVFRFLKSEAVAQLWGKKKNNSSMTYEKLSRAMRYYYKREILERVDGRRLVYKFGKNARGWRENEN
# Summary of the method: as §1
# [7] = target: SPI1 (Homo sapiens, UniProt P17947 1-270); conditions: protein: recombinant; tags: N-terminal GST; dsDNA, one strand shown
# Summary of the method: as §1
# [8] = target: SPIB (Homo sapiens, UniProt Q01892 1-262); conditions: protein: recombinant; tags: N-terminal GST; dsDNA, one strand shown
# Summary of the method: as §1
# [9] = target: T6, ELK3 (Homo sapiens, UniProt P41970 1-407); conditions: protein: recombinant; tags: N-terminal GST; dsDNA, one strand shown
# T6 sequence: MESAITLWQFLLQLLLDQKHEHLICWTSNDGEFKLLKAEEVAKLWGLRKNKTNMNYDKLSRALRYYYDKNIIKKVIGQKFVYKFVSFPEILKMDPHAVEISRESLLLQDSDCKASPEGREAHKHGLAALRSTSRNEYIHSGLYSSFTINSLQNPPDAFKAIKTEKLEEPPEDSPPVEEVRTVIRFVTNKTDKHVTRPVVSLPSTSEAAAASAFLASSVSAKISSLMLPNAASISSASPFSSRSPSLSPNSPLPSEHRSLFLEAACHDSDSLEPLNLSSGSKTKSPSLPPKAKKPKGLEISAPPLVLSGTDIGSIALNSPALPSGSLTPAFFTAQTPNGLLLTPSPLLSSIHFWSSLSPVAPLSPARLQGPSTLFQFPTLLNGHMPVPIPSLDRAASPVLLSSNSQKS
# Summary of the method: as §1
# [10] = target: T7, FEV (Homo sapiens, UniProt Q99581 1-238); conditions: protein: recombinant; tags: N-terminal GST; dsDNA, one strand shown
# T7 sequence: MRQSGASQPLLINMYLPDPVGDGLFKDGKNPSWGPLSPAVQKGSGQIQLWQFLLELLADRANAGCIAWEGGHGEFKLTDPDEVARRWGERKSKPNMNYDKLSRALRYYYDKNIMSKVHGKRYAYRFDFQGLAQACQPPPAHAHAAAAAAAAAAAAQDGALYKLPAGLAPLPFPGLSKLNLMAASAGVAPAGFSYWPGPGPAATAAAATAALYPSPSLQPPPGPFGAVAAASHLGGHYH
# Summary of the method: as §1
# [11] = target: ETV5 (Homo sapiens, UniProt P41161 1-510); conditions: protein: recombinant; tags: N-terminal GST; dsDNA, one strand shown
# Summary of the method: as §1
# [12] = target: HSF1 (Homo sapiens, UniProt Q00613 1-529); conditions: protein: recombinant; tags: N-terminal GST; chain copies: 3; dsDNA, one strand shown
# Summary of the method: as §1
# [13] = target: T8, SPIC (Homo sapiens, UniProt Q8N5J4 1-248); conditions: protein: recombinant; tags: N-terminal GST; dsDNA, one strand shown
# T8 sequence: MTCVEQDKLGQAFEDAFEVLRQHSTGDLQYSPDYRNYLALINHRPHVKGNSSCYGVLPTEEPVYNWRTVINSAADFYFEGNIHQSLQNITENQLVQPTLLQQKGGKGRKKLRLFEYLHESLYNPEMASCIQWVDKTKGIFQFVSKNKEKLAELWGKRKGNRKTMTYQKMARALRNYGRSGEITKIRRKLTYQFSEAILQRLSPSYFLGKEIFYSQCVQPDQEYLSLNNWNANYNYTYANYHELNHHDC
# Summary of the method: as §1
# [14] = target: ELF4 (Homo sapiens, UniProt Q99607 1-663); conditions: protein: recombinant; tags: N-terminal GST; dsDNA, one strand shown
# Summary of the method: as §1
# [15] = target: T9, ELK4 (Homo sapiens, UniProt P28324-2 1-405); conditions: protein: recombinant; tags: N-terminal GST; dsDNA, one strand shown
# T9 sequence: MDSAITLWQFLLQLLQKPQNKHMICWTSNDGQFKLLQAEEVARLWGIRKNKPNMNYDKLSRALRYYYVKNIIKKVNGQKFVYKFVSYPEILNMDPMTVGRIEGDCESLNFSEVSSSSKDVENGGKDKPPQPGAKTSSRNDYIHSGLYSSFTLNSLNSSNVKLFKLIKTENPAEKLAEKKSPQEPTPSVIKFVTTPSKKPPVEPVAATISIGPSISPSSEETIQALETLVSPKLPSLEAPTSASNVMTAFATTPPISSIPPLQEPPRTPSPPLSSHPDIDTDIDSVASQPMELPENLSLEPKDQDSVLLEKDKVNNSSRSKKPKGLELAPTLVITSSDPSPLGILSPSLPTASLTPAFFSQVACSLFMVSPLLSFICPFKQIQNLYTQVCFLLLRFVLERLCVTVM
# Summary of the method: as §1
# [16] = target: T10, ETV2 (Homo sapiens, UniProt O00321 1-342); conditions: protein: recombinant; tags: N-terminal GST; dsDNA, one strand shown
# T10 sequence: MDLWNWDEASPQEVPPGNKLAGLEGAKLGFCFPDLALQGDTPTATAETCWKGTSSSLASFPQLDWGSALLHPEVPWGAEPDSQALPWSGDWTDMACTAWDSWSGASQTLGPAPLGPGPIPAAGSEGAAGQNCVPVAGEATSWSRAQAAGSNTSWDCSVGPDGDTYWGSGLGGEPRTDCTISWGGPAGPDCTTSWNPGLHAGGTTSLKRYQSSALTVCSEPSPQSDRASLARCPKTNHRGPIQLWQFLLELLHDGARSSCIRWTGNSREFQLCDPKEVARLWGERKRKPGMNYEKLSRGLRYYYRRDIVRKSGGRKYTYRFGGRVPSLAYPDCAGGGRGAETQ
# Summary of the method: as §1
# [17] = target: T11, ELF3 (Homo sapiens, UniProt P78545 1-371); conditions: protein: recombinant; tags: N-terminal GST; dsDNA, one strand shown
# T11 sequence: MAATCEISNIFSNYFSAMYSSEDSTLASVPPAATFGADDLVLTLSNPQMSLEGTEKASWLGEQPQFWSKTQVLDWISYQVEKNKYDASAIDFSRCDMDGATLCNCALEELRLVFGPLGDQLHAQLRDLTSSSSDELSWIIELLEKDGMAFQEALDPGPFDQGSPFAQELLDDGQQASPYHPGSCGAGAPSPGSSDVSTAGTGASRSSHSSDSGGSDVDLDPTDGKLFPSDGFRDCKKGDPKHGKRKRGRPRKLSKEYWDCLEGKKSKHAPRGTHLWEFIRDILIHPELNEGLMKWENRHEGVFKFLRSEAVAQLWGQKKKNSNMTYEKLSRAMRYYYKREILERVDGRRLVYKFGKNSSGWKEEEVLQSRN
# Summary of the method: as §1
# [18] = target: CRX (Homo sapiens, UniProt O43186 1-299); conditions: protein: recombinant; tags: N-terminal GST; dsDNA, one strand shown
# Summary of the method: as §1
# [19] = target: ETV1 (Homo sapiens, UniProt P50549 1-477); conditions: protein: recombinant; tags: N-terminal GST; dsDNA, one strand shown
# Summary of the method: as §1
# ELF1, sequence (P32519 whole entry): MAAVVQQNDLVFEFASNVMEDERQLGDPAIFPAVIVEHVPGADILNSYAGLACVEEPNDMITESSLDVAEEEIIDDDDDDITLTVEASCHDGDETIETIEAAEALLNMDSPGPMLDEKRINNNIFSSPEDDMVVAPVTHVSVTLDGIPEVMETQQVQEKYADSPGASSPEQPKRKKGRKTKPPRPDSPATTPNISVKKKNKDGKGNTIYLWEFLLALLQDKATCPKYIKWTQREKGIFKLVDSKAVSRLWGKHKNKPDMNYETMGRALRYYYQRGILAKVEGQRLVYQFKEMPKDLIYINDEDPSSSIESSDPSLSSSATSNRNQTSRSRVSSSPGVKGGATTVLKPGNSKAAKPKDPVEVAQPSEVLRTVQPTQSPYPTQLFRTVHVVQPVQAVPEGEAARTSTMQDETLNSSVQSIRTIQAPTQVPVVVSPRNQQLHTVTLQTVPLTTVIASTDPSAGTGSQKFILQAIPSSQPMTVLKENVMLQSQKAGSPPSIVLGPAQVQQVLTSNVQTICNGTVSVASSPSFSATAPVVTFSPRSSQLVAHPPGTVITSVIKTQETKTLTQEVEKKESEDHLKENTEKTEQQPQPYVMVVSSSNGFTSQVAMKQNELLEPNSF
# HSF1, sequence (Q00613 whole entry): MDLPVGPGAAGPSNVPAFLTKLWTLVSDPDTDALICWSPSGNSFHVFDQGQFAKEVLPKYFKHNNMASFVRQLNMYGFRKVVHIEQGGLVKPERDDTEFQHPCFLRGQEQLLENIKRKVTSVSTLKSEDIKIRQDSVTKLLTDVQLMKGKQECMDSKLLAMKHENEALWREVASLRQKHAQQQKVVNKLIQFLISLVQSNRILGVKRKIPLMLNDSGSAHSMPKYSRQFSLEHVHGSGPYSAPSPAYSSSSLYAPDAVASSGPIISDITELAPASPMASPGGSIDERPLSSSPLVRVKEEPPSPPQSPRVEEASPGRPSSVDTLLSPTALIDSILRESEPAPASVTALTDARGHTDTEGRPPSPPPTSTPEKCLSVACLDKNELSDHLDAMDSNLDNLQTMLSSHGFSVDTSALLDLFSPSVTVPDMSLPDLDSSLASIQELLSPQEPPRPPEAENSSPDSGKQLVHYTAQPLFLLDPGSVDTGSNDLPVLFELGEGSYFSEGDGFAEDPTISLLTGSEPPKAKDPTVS
# SPIB, sequence (Q01892 whole entry): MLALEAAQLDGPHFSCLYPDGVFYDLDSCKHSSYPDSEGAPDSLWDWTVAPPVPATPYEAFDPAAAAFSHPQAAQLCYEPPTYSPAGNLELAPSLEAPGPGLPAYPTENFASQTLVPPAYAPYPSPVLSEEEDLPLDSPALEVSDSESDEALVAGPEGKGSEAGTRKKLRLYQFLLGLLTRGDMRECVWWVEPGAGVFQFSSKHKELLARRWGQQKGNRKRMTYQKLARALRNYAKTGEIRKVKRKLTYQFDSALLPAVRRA
# ELF4, sequence (Q99607 whole entry): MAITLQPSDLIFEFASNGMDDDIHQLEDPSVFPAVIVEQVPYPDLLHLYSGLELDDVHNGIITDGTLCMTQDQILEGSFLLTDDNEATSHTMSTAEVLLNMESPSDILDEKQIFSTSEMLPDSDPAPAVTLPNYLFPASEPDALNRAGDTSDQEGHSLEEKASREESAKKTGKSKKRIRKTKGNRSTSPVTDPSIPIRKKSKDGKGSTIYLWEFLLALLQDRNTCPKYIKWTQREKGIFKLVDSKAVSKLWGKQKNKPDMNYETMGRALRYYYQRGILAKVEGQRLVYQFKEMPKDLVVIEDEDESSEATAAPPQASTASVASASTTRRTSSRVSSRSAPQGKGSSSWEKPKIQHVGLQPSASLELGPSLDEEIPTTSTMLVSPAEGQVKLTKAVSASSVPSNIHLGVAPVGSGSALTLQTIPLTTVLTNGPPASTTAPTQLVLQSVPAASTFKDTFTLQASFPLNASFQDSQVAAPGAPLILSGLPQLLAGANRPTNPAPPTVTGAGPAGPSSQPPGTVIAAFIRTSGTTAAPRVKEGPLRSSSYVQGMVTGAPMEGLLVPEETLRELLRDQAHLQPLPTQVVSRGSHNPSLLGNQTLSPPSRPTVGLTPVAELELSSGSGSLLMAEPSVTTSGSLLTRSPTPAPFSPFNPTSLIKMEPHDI
# ETV1, sequence (P50549 whole entry): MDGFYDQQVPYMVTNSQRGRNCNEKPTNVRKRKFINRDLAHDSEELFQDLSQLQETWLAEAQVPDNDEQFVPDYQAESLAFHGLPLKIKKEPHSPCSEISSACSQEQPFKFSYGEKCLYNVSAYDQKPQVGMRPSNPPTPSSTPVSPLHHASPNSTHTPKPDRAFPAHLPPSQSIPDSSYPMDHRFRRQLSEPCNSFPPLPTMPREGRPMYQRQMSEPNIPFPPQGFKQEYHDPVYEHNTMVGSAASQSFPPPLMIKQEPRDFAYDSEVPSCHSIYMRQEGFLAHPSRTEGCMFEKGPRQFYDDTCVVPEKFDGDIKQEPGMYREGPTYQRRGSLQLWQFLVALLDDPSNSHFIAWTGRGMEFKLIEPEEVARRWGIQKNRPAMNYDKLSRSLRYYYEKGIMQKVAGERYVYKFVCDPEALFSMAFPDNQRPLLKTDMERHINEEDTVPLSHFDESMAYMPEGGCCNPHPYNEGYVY
# CRX, sequence (O43186 whole entry): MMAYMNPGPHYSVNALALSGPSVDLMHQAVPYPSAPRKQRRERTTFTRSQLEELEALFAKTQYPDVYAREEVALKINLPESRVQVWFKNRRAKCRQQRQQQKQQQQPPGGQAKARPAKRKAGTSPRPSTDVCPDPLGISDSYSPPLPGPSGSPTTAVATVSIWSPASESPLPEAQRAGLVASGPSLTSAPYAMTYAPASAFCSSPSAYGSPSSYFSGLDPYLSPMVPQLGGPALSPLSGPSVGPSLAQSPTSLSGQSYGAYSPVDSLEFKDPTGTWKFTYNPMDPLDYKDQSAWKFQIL
# ETV5, sequence (P41161 whole entry): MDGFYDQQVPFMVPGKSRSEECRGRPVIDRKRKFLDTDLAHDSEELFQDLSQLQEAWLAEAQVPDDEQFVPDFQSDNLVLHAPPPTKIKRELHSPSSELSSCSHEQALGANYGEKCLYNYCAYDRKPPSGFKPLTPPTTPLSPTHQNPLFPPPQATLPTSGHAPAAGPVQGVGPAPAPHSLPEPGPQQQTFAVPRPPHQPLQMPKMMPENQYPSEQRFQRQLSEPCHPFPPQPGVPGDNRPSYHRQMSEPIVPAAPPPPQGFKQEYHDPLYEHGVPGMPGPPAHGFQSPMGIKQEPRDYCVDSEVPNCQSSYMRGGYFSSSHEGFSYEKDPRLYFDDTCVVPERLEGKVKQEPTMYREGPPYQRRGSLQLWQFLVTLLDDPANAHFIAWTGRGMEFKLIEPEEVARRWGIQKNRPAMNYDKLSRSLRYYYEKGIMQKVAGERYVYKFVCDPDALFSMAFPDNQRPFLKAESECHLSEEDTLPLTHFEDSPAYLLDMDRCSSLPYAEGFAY
sequence,measurement,setting,value
TTAACC,binding signal,[1],"1.2 fold enrichment (6-mer frequency, TF over GST control)"
same,binding signal,[2],"1.25 fold enrichment (6-mer frequency, TF over GST control)"
same,binding signal,[3],"1.18 fold enrichment (6-mer frequency, TF over GST control)"
same,binding signal,[4],"1.21 fold enrichment (6-mer frequency, TF over GST control)"
same,binding signal,[5],"1.31 fold enrichment (6-mer frequency, TF over GST control)"
same,binding signal,[6],"1.24 fold enrichment (6-mer frequency, TF over GST control)"
same,binding signal,[7],"1.23 fold enrichment (6-mer frequency, TF over GST control)"
same,binding signal,[8],"1.33 fold enrichment (6-mer frequency, TF over GST control)"
same,binding signal,[9],"1.3 fold enrichment (6-mer frequency, TF over GST control)"
same,binding signal,[10],"1.29 fold enrichment (6-mer frequency, TF over GST control)"
same,binding signal,[11],"1.22 fold enrichment (6-mer frequency, TF over GST control)"
same,binding signal,[12],"1.8 fold enrichment (6-mer frequency, TF over GST control)"
same,binding signal,[13],"1.26 fold enrichment (6-mer frequency, TF over GST control)"
same,binding signal,[14],"1.32 fold enrichment (6-mer frequency, TF over GST control)"
same,binding signal,[15],"1.31 fold enrichment (6-mer frequency, TF over GST control)"
same,binding signal,[16],"1.36 fold enrichment (6-mer frequency, TF over GST control)"
same,binding signal,[17],"1.27 fold enrichment (6-mer frequency, TF over GST control)"
same,binding signal,[18],"2.67 fold enrichment (6-mer frequency, TF over GST control)"
same,binding signal,[19],"1.28 fold enrichment (6-mer frequency, TF over GST control)"
